# Rows were chosen to be rich in hits. Some 6.2% of all compounds tested hit in one or more screens of this group.
# ATXN2 expr inh: ATXN2 expression inhibition; Potency, µM (series often up to 57 µM), for inactives: top-dose activity change, negative = inhibition, most hits filed as inhibitors; HEK-293 ATXN2-luciferase reporter, luminescence, 24 h; 0.72% of 360,000 active; AID 1745845; further: on the % scale 0 is the no-effect control and ±100 the full control effect; nearly all actives have a fitted effect of over 55% in size
#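 qHTS (up to 57 uM final) was run with 24 h compound exposure of reporter cells at 37 °C. Each well was multiplexed: SteadyGlo luminescence measured ATXN2-luciferase expression after a fluorogenic Gly-Phe-AFC viability readout (25 uM final).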
# HT1080NT lethal: kills 2HG-producing HT-1080-NT fibrosarcoma cells | HT-1080-NT fibrosarcoma viability, CellTiter-Glo ATP luminescence, 48 h | Potency, µM (top dose mostly 46.1 µM), for the others: at the highest dose activity, negative = less viability, hits mostly cytotoxic | 1.6% of 360,000 active | AID 686970;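 further: NT is the 2HG producing partner of a matched IDH1 knockdown line; 0% = DMSO-treated cells and -100% = media-only wells without cells; nearly all actives have a fitted effect of over 55% in size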
#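 Toxicity toward the 2HG-producing NT line was scored as %Activity, normalised to DMSO and no-cell wells, from CellTiter-Glo luminescence after 48 hours' treatment.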
# KB-V1 cytotox: kills drug-selected multidrug resistant KB-V1 cells; KB-V1 MDR cells viability, CellTiter-Glo, 72 h; Potency, µM (series often up to 46.1 µM), usual class: cytotoxic; 3.4% of 400,000 active; AID 1347076; further: on the % scale 0 is the no-effect control and ±100 the full control effect; nearly all actives have a fitted effect of over 60% in size
#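 Cells of the MDR subline KB-V1 are plated, dosed with compound at multiple concentrations, and incubated 72 h at 37 degrees C; CellTiter-Glo is then added and luminescence read after 10 min.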
# HT1080 IDH1KD tx: HT-1080 IDH1 knockdown cell toxicity (counter line) | HT-1080 IDH1 knockdown viability, ATP luminescence, 48 h | Potency, µM (titrated, usually from 46.1 µM), without a hit: top-dose activity, negative = toxicity, most hits filed as cytotoxic | 2% of 360,000 active | AID 686971;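 further: 0% = DMSO wells and -100% = cell-free medium wells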
#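 Cytotoxicity counter-line: IDH1KD HT-1080, 48 h, CellTiter-Glo. Curves classed by r2, magnitude and activity.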
# S2 tox: viability counter-screen for ATXN expression inhibitors. AID 651635. S2 cells (HEK-293 line with an ATXN2-luciferase reporter) viability, CellTiter-Fluor protease fluorescence, 24 h. Potency, µM (doses to about 56.7 µM), usual class: cytotoxic. 0.49% of 400,000 active; further: nearly all actives have a fitted effect of over 40% in size
# KB-3-1 cytotox: kills parental KB-3-1 adenocarcinoma cells | KB-3-1 viability, CellTiter-Glo ATP luminescence, 72 h | Potency, µM (highest dose often 46.1 µM), most hits filed as cytotoxic | 1.4% of 400,000 active; further: on the % scale 0 is the no-effect control and ±100 the full control effect; nearly all actives have a fitted effect of over 60% in size
#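 Cells are dispensed, compounds pinned in, plates held at 37 °C for 72 h, then CellTiter-Glo is added and luminescence read after 10 minutes. Cell line: parental KB-3-1 in phenol-red-free DMEM, 10% FBS.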
# The depositor's hits bear a star; i = inactive; ? = inconclusive; / = not tested or not shown. The call rests on the fitted dose curve; in most records, active means well fitted curve in the direction sought with a large enough effect; inconclusive means small, poorly fitted or top-dose-only effect, or another doubt; inactive means no such curve, though single readings can be large; an effect the other way counts as inactive or inconclusive. Potency means the concentration at half of the fitted maximal effect.
SMILES,ATXN2 expr inh,HT1080NT lethal,KB-V1 cytotox,HT1080 IDH1KD tx,S2 tox,KB-3-1 cytotox
Cc1ccc(C)c(S(=O)(=O)c2nnn3c2nc(N2CCCCC2)c2sccc23)c1,/,/,?,/,/,i
COc1ccc(OCc2cc(C(=O)NCC3CCOCC3)no2)c(Cl)c1,30%,0%,i,19%,i,i
COC(=O)c1ccc(OC)c(CSc2nnc(COc3ccccc3)o2)c1,-13%,-2%,21µM*,?,i,i
Cc1ccc(N2CCN(c3ccc(NCc4nc5ccccc5n4C)cc3)CC2)cc1,-16%,0%,4.6µM*,-5%,?,i
CCCOc1ccc(C(=O)NCC(c2cccs2)N(C)C)cc1 (centres undefined),/,-3%,i,-8%,i,i
CCOc1ccc2nc(N(Cc3ccccc3)C(=O)CCNC(C)=O)sc2c1,6%,2%,?,-1%,?,i
Cc1ccc(C(=O)OCC(=O)N2CCC(C)CC2)cc1S(=O)(=O)N1CCOCC1,/,-1%,i,1%,i,i
O=C(NC1CCCC1)c1cn(C2CCN(Cc3cccc4cccnc34)CC2)nn1,/,/,/,/,i,/
Cc1ccc(C)c(NC(=O)Cn2c(=O)n(CC3CCCO3)c(=O)c3ccccc32)c1 (centres undefined),8%,/,i,/,i,i
CC(C)Cn1c(C(C)C)nc([N+](=O)[O-])c1S(=O)(=O)c1ccc(F)cc1,-25%,3.5µM*,?,7.1µM*,?,?
CCOc1ccc(S(=O)(=O)N2CCCCC2)c2ccccc12,-10%,-11%,i,21µM*,i,i
CCCCN(C(=O)CSc1nc2ccccc2n1CC)C1CCS(=O)(=O)C1 (centres undefined),0%,8%,5.8µM*,4%,?,i
Cc1ccc(S(=O)(=O)/N=C2\C=C(NS(=O)(=O)c3ccccc3)C(=O)c3ccccc32)cc1,-31%,?,i,?,20µM*,i
CCn1c(SCC(=O)NC2CCCCC2)nc2c(c1=O)SC(C)C2 (centres undefined),-12%,-5%,2.3µM*,4%,i,i
CC(=O)Nc1cccc(-c2cnc(NC(C)=O)cn2)c1,-6%,-10%,i,?,i,18µM*
O=C(c1ccccn1)N1CCN(c2ccc(C(F)(F)F)cn2)CC1,-10%,-16%,16µM*,-4%,i,i
O=C(NN=C1CCCC1)c1[nH]c2ccc(Br)cc2c1-c1ccccc1,?,8.2µM*,i,5.8µM*,i,i
COc1ccc(-n2ncc3c(N4CCN(c5cccc(C)c5)C(C)C4)ncnc32)cc1 (centres undefined),?,/,?,/,?,21µM*
Cc1cccc2c(N3CCCC3)nc(CNS(=O)(=O)c3ccc4ccccc4c3)nc12,/,/,/,/,i,/
Cc1ccc(OCCCCNC(C)(C)C)c([N+](=O)[O-])c1,-12%,-2%,23µM*,-1%,i,i
Cc1cc(NCCNC2=CC(=O)CCC2)nc2ccccc12,5%,7%,i,4%,i,i
COc1ccc(CNCCC(c2ccc(OC)cc2)c2ccccc2OC)cc1 (centres undefined),-37%,15µM*,?,21µM*,?,?
CCOC(=O)COc1ccc(/C=C(\C#N)c2nc3ccc(C)cc3[nH]2)cc1OC,-7%,/,?,/,i,18µM*
COc1cccc(C2CC(=O)N3CN(c4ccccc4F)CSC3=C2C#N)c1 (centres undefined),9%,6%,i,-1%,i,i
O=C(C[n+]1ccccc1)NNc1ccccc1,?,2.6µM*,i,4.6µM*,?,6.5µM*

# Source: PubChem (National Center for Advancing Translational Sciences (NCATS))
